Experimental data published in PubChem BioAssay (NCATS).
Inconclusive results are not listed. Active and inactive are the calls of the source. Calls come from the whole dose curve.

Legend:
[1] = Primary qHTS for inhibitors of SARS-S pseudo-typed particle cell entry (AID 1479145); conditions: outcome: dose series up to 57.1 µM unless noted; note: nearly all actives have a fitted effect of over 45% in size; for activity change, negative = inhibition: series mostly up to about 57 µM
[2] = Primary qHTS for Huh7 cytotoxicity: counterscreen for inhibitors of MERS-S pseudotyped particle cell entry (AID 1479147); conditions: outcome: dose series up to 57.1 µM unless noted
[3] = Primary qHTS for inhibitors of MERS-S pseudo-typed particle cell entry (AID 1479149); conditions: outcome: dose series up to 57.1 µM unless noted; note: nearly all actives have a fitted effect of over 60% in size; for activity change, negative = inhibition: series mostly up to about 57 µM
[4] = Primary qHTS for Vero E6 cytotoxicity: counterscreen for inhibitors of SARS-S pseudo-typed particle cell entry (AID 1479150)
% is set by controls: 0 for no effect and ±100 for the full control effect.

O=S(=O)(O)c1cc(O)ccc1O
inactive: outcome [1] | outcome [2] | outcome [3] | Potency [4]

CC(N)Cc1ccc(O)cc1 (stereo not drawn)
inactive: outcome [1] | outcome [2] | outcome [3] | Potency [4]

O=C(OCCN1CCCCC1)C(O)(c1ccccc1)c1ccccc1
inactive: outcome [1] | outcome [2] | outcome [3] | Potency [4]

CC[C@H](C)[C@H]1O[C@]2(C=C[C@@H]1C)C[C@@H]1C[C@@H](C/C=C(\C)[C@@H](O[C@H]3C[C@H](OC)[C@@H](O[C@H]4C[C@H](OC)[C@@H](O)[C@H](C)O4)[C@H](C)O3)[C@@H](C)/C=C/C=C3\CO[C@@H]4[C@H](O)C(C)=C[C@@H](C(=O)O1)[C@]34O)O2
inactive: outcome [1] | outcome [2] | Potency [4]

O=P(O)(O)C(Cl)(Cl)P(=O)(O)O
inactive: activity change, negative = inhibition [1] -10.6% [at 5.34 µM] | outcome [2] inactive [at 5.34 µM] | outcome [3] inactive [at 5.34 µM] | outcome [4] inactive [at 5.34 µM]

O=[N+]([O-])C(Br)(CO)CO
inactive: outcome [1] | outcome [2] | outcome [3] | Potency [4]

O=[N+]([O-])c1cc(I)c(O)c(I)c1
inactive: outcome [1] | outcome [2] | outcome [3] | Potency [4]

O=C(C[C@@H]1NCCC[C@H]1O)Cn1cnc2cc(Br)c(Cl)cc2c1=O
inactive: outcome [1] | outcome [2] | outcome [3] | Potency [4]

CCCCCCCCCC(=O)O[C@H]1CC[C@H]2[C@@H]3CCC4=CC(=O)CC[C@]4(C)[C@H]3CC[C@]12C
inactive: outcome [1] | outcome [2] | outcome [3] | Potency [4]

C[C@@H]([C@H](O)c1ccccc1)N(C)C
inactive: outcome [1] | outcome [2] | outcome [3] | Potency [4]

CN1[C@H]2CC[C@@H]1[C@@H](C(=O)O)[C@@H](OC(=O)c1ccccc1)C2
inactive: outcome [1] | outcome [2] inactive [at 114 µM] | outcome [3] inactive [at 114 µM] | Potency [4]
